Assay [1] is described as follows: NCI Yeast Anticancer Drug Screen. Data for the rad50 strain (AID 155).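 Further: 0% = growth of vehicle-only cultures of the same strain.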 The note with it: S. cerevisiae rad50 strain growth inhibition, active compounds read high. A digest of the protocol:
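DNA repair mutant yeast, compound exposure, growth read-out; inhibition is taken relative to vehicle.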

Assay [2] is described as follows: NCI Yeast Anticancer Drug Screen. Data for the mec2-1 strain (AID 157). The following applies: S. cerevisiae mec2-1 strain, active compounds read high. The essentials:
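Readout is yeast growth inhibition, normalised to vehicle-treated controls, in the mec2-1 strain exposed to compound.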

Assay [3] can be described thus: NCI Yeast Anticancer Drug Screen. Data for the sgs1 mgt1 strain (AID 161).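 Further: 0% = growth of cultures given vehicle only.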 The note with it: S. cerevisiae sgs1 mgt1 strain, active compounds read high. A digest of the protocol: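 Percent growth inhibition was derived by comparing compound-exposed mutant yeast with vehicle-exposed cultures. The strain carries alterations in DNA damage repair.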
A short description of assay [4]: NCI Yeast Anticancer Drug Screen. Data for the cln2 rad14 strain (AID 165).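 Further: 0% = growth equal to vehicle treated cultures.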 The note with it: S. cerevisiae cln2 rad14 strain, active compounds read high. The essentials:
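Relative to vehicle controls, growth inhibition of compound-treated cln2 rad14 yeast was recorded.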

Assay [5] in a line: NCI Yeast Anticancer Drug Screen. Data for the bub3 strain (AID 167). The following applies: S. cerevisiae bub3 mutant strain, active compounds read high. A digest of the protocol: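 In this screen, a yeast mutant lacking normal mitotic checkpoint function is challenged with compound. Relative growth versus vehicle gives the inhibition value.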
Assay [6] in a line: NCI Yeast Anticancer Drug Screen. Data for the mlh1 rad18 strain (AID 175). The note with it: S. cerevisiae mlh1 rad18 strain growth inhibition, active compounds read high. The essentials:
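Test agents were incubated with a yeast strain of defined genotype (DNA damage repair defect). Inhibition of growth was derived by comparison with vehicle-exposed cultures.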

The mark [7] stands for this setting: at 5.0 µM (retest, dose inferred, filed as 0.5).
The mark [8] stands for this setting: at 50.0 µM (retest, dose inferred, filed as 5.0).

SMILES strings stand for the structures. Compounds without any hit were thinned out: in the full panel of roughly 79,000, 15% have a hit. A number with no mark means an inactive call. Activity calls are given as the source filed them. No stated cut-off is given here; in the data, active means growth inhibition above about 70%; inactive means the rest.

As to `O=C(O)C(c1ccccc1)c1ccc(-c2ccccc2)cc1` (stereo not given), the growth inhibition in assay [1] (setting [7]) is 3%; in assay [1] (setting [8]), 82% (active); in assay [1] (at 50.0 µM), 96.7% (active); in assay [2] (setting [7]), -2%; in assay [2] (setting [8]), 64%; in assay [2] (at 50.0 µM), 96% (active). Further, the growth inhibition in assay [3] (setting [7]) is 5%; in assay [3] (setting [8]), 80% (active); in assay [3] (at 50.0 µM) it was 97.8% (active); in assay [4] (setting [7]), -7%; in assay [4] (setting [8]) it was 80% (active); in assay [4] (at 50.0 µM) it was 97% (active). In addition, the growth inhibition was 1% in assay [5] (setting [7]); 49% in assay [5] (setting [8]); 79% (active) in assay [5] (at 50.0 µM); 0% in assay [6] (setting [7]); 80% (active) in assay [6] (setting [8]); 91.2% (active) in assay [6] (at 50.0 µM).

As for `Cc1c2ccccc2c(C)n2c1nc1cc(Cl)c(Cl)cc12`, the growth inhibition in assay [1] (setting [7]) is 12%; in assay [1] (setting [8]), 95% (active); in assay [1] (at 50.0 µM), 86.2% (active); in assay [2] (setting [7]), 7%; in assay [2] (setting [8]) it was 93% (active); in assay [2] (at 50.0 µM), 91.3% (active). Further, the growth inhibition was 26% in assay [3] (setting [7]); 45% in assay [3] (setting [8]); 89.3% (active) in assay [3] (at 50.0 µM); 27% in assay [4] (setting [7]); 95% (active) in assay [4] (setting [8]); 87.1% (active) in assay [4] (at 50.0 µM). The growth inhibition is 18% in assay [5] (setting [7]); 97% (active) in assay [5] (setting [8]); 89.9% (active) in assay [5] (at 50.0 µM); 23% in assay [6] (setting [7]); 96% (active) in assay [6] (setting [8]); 85.6% (active) in assay [6] (at 50.0 µM).

As to `Nc1ccccc1O`, the growth inhibition in assay [1] (setting [7]) was 26%; in assay [1] (setting [8]) it was 58%; in assay [1] (at 50.0 µM), 55.8%; in assay [2] (setting [7]), 17%; in assay [2] (setting [8]), 37%; in assay [2] (at 50.0 µM), 35%. Besides, the growth inhibition in assay [3] (setting [7]) is 17%; in assay [3] (setting [8]), 40%; in assay [3] (at 50.0 µM), 51.1%; in assay [4] (setting [7]), 15%; in assay [4] (setting [8]), 30%; in assay [4] (at 50.0 µM), 8.3%. In addition, the growth inhibition in assay [5] (setting [7]) is 54%; in assay [5] (setting [8]), 77% (active); in assay [5] (at 50.0 µM), 71% (active); in assay [6] (setting [7]), 45%; in assay [6] (setting [8]), 77% (active); in assay [6] (at 50.0 µM) it was 73.2% (active).

`NCCNC[Si](c1ccccc1)(c1ccccc1)c1ccccc1`: the growth inhibition was -13% in assay [1] (setting [7]); 92% (active) in assay [1] (setting [8]); 7.6% in assay [1] (at 50.0 µM); -3% in assay [2] (setting [7]); 92% (active) in assay [2] (setting [8]); -21.4% in assay [2] (at 50.0 µM). For the same compound, the growth inhibition is -10% in assay [3] (setting [7]); 84% (active) in assay [3] (setting [8]); 8.2% in assay [3] (at 50.0 µM); -4% in assay [4] (setting [7]); 96% (active) in assay [4] (setting [8]); 5.3% in assay [4] (at 50.0 µM). Also, the growth inhibition was -10% in assay [5] (setting [7]); 94% (active) in assay [5] (setting [8]); 17.6% in assay [5] (at 50.0 µM); -12% in assay [6] (setting [7]); 87% (active) in assay [6] (setting [8]); 11.4% in assay [6] (at 50.0 µM).

Consider `Clc1cc2c(c3ncccc13)OCN(CCc1ccccc1)C2`, for which the growth inhibition in assay [1] (setting [7]) is 5%; in assay [1] (setting [8]), 8%; in assay [1] (at 50.0 µM), 98.7% (active); in assay [2] (setting [7]), -3%; in assay [2] (setting [8]) it was -5%; in assay [2] (at 50.0 µM), 94.2% (active). For the same compound, the growth inhibition in assay [3] (setting [7]) is 2%; in assay [3] (setting [8]), 7%; in assay [3] (at 50.0 µM), 99.2% (active); in assay [4] (setting [7]), 1%; in assay [4] (setting [8]), 16%; in assay [4] (at 50.0 µM), 78.5% (active). The growth inhibition is 4% in assay [5] (setting [7]); 0% in assay [5] (setting [8]); 69.6% in assay [5] (at 50.0 µM); 2% in assay [6] (setting [7]); 10% in assay [6] (setting [8]); 98.4% (active) in assay [6] (at 50.0 µM).

For the compound `COC(=O)[C@]1(C)CCC[C@]2(C)c3ccc(C(C)C)cc3C(=O)C[C@@H]12`, the growth inhibition was 5% in assay [1] (setting [7]); 87% (active) in assay [1] (setting [8]); 95.9% (active) in assay [1] (at 50.0 µM); 4% in assay [2] (setting [7]); 90% (active) in assay [2] (setting [8]); 99% (active) in assay [2] (at 50.0 µM). Besides, the growth inhibition in assay [3] (setting [7]) was 1%; in assay [3] (setting [8]), 93% (active); in assay [3] (at 50.0 µM), 96.2% (active); in assay [4] (setting [7]) it was 4%; in assay [4] (setting [8]), 82% (active); in assay [4] (at 50.0 µM), 89.5% (active). Further, the growth inhibition is 6% in assay [5] (setting [7]); 88% (active) in assay [5] (setting [8]); 97.7% (active) in assay [5] (at 50.0 µM); -9% in assay [6] (setting [7]); 73% (active) in assay [6] (setting [8]); 94.5% (active) in assay [6] (at 50.0 µM).

Regarding `O=C(CCl)N(Cc1ccccc1)Cc1ccccc1`, the growth inhibition in assay [1] (setting [7]) is -2%; in assay [1] (setting [8]), 92% (active); in assay [1] (at 50.0 µM), 84% (active); in assay [2] (setting [7]) it was -1%; in assay [2] (setting [8]), 95% (active); in assay [2] (at 50.0 µM), 92.1% (active). Also, the growth inhibition was -8% in assay [3] (setting [7]); 94% (active) in assay [3] (setting [8]); 89.5% (active) in assay [3] (at 50.0 µM); 2% in assay [4] (setting [7]); 84% (active) in assay [4] (setting [8]); 42.5% in assay [4] (at 50.0 µM). For the same compound, the growth inhibition in assay [5] (setting [7]) is 6%; in assay [5] (setting [8]), 92% (active); in assay [5] (at 50.0 µM), 85% (active); in assay [6] (setting [7]), -1%; in assay [6] (setting [8]), 92% (active); in assay [6] (at 50.0 µM) it was 78.6% (active).

Consider `CC(=O)c1c2c(cc3c1CC1(Cc4ccccc4C1=O)C3)CCC2` (stereo not given), for which the growth inhibition is -4% in assay [1] (setting [7]); 79% (active) in assay [1] (setting [8]); 36.7% in assay [1] (at 50.0 µM); -27% in assay [2] (setting [7]); 88% (active) in assay [2] (setting [8]); 42.8% in assay [2] (at 50.0 µM). In addition, the growth inhibition in assay [3] (setting [7]) was -36%; in assay [3] (setting [8]) it was 87% (active); in assay [3] (at 50.0 µM), 60%; in assay [4] (setting [7]), 27%; in assay [4] (setting [8]), 29%; in assay [4] (at 50.0 µM), 46.4%. The growth inhibition is -4% in assay [5] (setting [7]); 89% (active) in assay [5] (setting [8]); 63.8% in assay [5] (at 50.0 µM); -11% in assay [6] (setting [7]); 73% (active) in assay [6] (setting [8]); 61.5% in assay [6] (at 50.0 µM).

On to `[N-]=[N+]=Nc1c(-c2ccccc2)c(=O)n(-c2ccccc2)c2ccccc12`, for which the growth inhibition is -19% in assay [1] (setting [7]); 93% (active) in assay [1] (setting [8]); 88% (active) in assay [1] (at 50.0 µM); -20% in assay [2] (setting [7]); 94% (active) in assay [2] (setting [8]); 92.8% (active) in assay [2] (at 50.0 µM). The growth inhibition in assay [3] (setting [7]) was -10%; in assay [3] (setting [8]), 95% (active); in assay [3] (at 50.0 µM), 90% (active); in assay [4] (setting [7]) it was 12%; in assay [4] (setting [8]) it was 95% (active); in assay [4] (at 50.0 µM) it was 90% (active). For the same compound, the growth inhibition is -2% in assay [5] (setting [7]); 94% (active) in assay [5] (setting [8]); 90% (active) in assay [5] (at 50.0 µM); -13% in assay [6] (setting [7]); 96% (active) in assay [6] (setting [8]); 86.4% (active) in assay [6] (at 50.0 µM).

Take `SCCCCCCCCCCS`: the growth inhibition was 0% in assay [1] (setting [7]); 98% (active) in assay [1] (setting [8]); 98.9% (active) in assay [1] (at 50.0 µM); 0% in assay [2] (setting [7]); 99% (active) in assay [2] (setting [8]); 99.4% (active) in assay [2] (at 50.0 µM). For the same compound, the growth inhibition in assay [3] (setting [7]) is 1%; in assay [3] (setting [8]), 89% (active); in assay [3] (at 50.0 µM), 99% (active); in assay [4] (setting [7]), 4%; in assay [4] (setting [8]), 94% (active); in assay [4] (at 50.0 µM), 87.3% (active). For the same compound, the growth inhibition in assay [5] (setting [7]) is 2%; in assay [5] (setting [8]), 99% (active); in assay [5] (at 50.0 µM), 97.5% (active); in assay [6] (setting [7]), -1%; in assay [6] (setting [8]) it was 96% (active); in assay [6] (at 50.0 µM), 99.1% (active).

The values are drawn from PubChem BioAssay (NCI).
